Laboratory results from PubChem BioAssay (Tox21).
Values without a mark were called inactive. Results filed as inconclusive are left out. Active and inactive are the calls of the source. The call rests on the fitted dose curve; in most records, active means well fitted curve in the direction sought with a large enough effect in the repeat runs; inconclusive means weak or mixed curves; inactive means no such curve, though single readings can be large; an effect the other way counts as inactive or inconclusive.

test: Caspase-3/7 induction in HepG2 cells by small molecules, qHTS assay (AID 1346978); conditions: HepG2 caspase-3/7 activation, Caspase-Glo luminescence, 17 h; series mostly up to 92.4 µM; caspase activation: at the top concentration; further: nearly all actives have a fitted effect of over 15% in size
How it was run: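 Wild-type HepG2 cells (2,000/well) were settled 5 h at 37 C, 5% CO2, then exposed to compounds in DMSO for 17 h. Caspase-3/7 activity was read by luminescence 30 min after adding Caspase-Glo 3/7 reagent at room temperature.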
On the % scale 0 is the no-effect control and ±100 the full control effect.

Structure (SMILES) | caspase activation
CCCCCCCCS | 0.764%
CNc1ccccc1 | 0.212%
CCCCOC(=O)CC#N | 0.121%
CC(Cc1ccccc1)(NC(=O)CN)c1ccccc1 (stereo not given) | 0.422% [at 42.5 µM]
CCOC(OCC)OCC | -1.02%
CCC(=O)O[C@]1(C(=O)COC)[C@@H](C)C[C@H]2[C@@H]3CCC4=CC(=O)C=C[C@]4(C)C3(F)[C@@H](O)C[C@@]21C (stereo not given in full) | -0.867% [at 42.5 µM]
NC(=O)c1cc[n+](CC2=C(C(=O)[O-])N3C(=O)[C@@H](NC(=O)Cc4cccs4)[C@H]3SC2)cc1 | -0.55% [at 42.5 µM]
CC(CC(C#N)(c1ccccc1)C(C)C)N(C)C (stereo not given) | 0.127% [at 42.5 µM]
CC1(C)C(=O)NC(=O)N1CO | 0.0125%
N#CCCCC(C#N)CCC#N (stereo not given) | -0.808%
O=C(O)c1cc(C(=O)O)c(C(=O)O)cc1C(=O)O | 1.03%
FC1(F)C(F)(F)C(F)(F)C2(F)C(F)(C1(F)F)C(F)(F)C(F)(F)C1(F)C(F)(F)C(F)(F)C(F)(F)C(F)(F)C12F (stereo not given) | -0.612%
CC(=O)CC/C=C(\C)CC/C=C(\C)CC/C=C(\C)CCC=C(C)C | 0.191% [at 42.5 µM]
CC(C)(O)C(=O)O | 0.356%
CCCCCCCCCCCCSC#N | -0.768%
CCOC(=O)CC(O)(CC(=O)OCC)C(=O)OCC | 0.0078%
CC(C)CCCCCCCOC(=O)c1ccc(C(=O)OCCCCCCCC(C)C)c(C(=O)OCCCCCCCC(C)C)c1 | 0.162%

Structure (SMILES) | caspase activation
Nc1ccc(F)cc1F | 0.536%
O=C(O)c1ccccc1-n1cc(C(=O)O)c(=O)c2cc(Nc3c(F)cc(F)cc3Cl)c(Cl)cc21 | 0.729%
Cc1ccc(NC(=O)c2ccc(CN3CCN(C)CC3)cc2)cc1Nc1nccc(-c2cccnc2)n1 | -1.22% [at 42.5 µM]
CCCc1nc(C)c2c(=O)[nH]c(-c3cc(S(=O)(=O)N4CCN(CC)CC4)ccc3OCC)nn12 | 8.6% [at 42.5 µM]
COc1ccc(/C(C)=C/C(=O)O)c(OC)c1 | -2% [at 42.5 µM]
[O-][n+]1ccc(Cl)cc1 | 0.189%
CCOc1ccc(NC(C)=O)cc1N | 0.243%
Oc1ccc(Oc2ccccc2)cc1 | 1.59%
CS(C)=O | -0.504%
Cc1nc2sccn2c(=O)c1CCN1CCC(=C(c2ccc(F)cc2)c2ccc(F)cc2)CC1 | -1.65% [at 42.5 µM]
CC1(C)[C@@H]2CC[C@]3(C2)[C@@H]1C(=O)CCC3(C)C | -0.726%
Cc1cccc(C)c1NC(=O)CN1CCCC1 | 0.916% [at 42.5 µM]
CC1=CC(=C(c2ccc(N)cc2)c2ccc(N)cc2)C=CC1=N | 0.381% [at 8.39 µM]
CCCCCCCCCCCC(=O)OCC | 0.186%
O=C1C=CCCC1 | -2.05%
CCCCOC(=O)C(C)Oc1ccc(Oc2ccc(C(F)(F)F)cn2)cc1 (stereo not given) | -0.354%
N#C[C@@H]1CC(F)(F)CN1C(=O)CNC1CC2CCC(C1)N2c1ncccn1 (stereo not given in full) | -0.438%

test: Caspase-3/7 induction in CHO-K1 cells by small molecules, qHTS cell viability counter screen (AID 1346979); conditions: CellTiter-Fluor fluorescence, 17 h; series mostly up to 92.4 µM; activity change, negative = cytotoxicity: at the top concentration; further: nearly all actives have a fitted effect of over 35% in size; further: potency means the concentration at half of the fitted maximal effect
How it was run: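 To flag cytotoxic compounds, treated CHO-K1 wild-type cells were given CellTiter-Fluor at 16hr and read fluorescently after 1hr at 37C; the caspase-3/7 luminescence was measured in these same wells.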

Structure (SMILES) | activity change, negative = cytotoxicity | Potency
CCCCCCCCS | 11.6% | 
CCCCOC(=O)CC#N | -0.674% | 
O=C1c2ccccc2C(=O)c2c1ccc(O)c2O |  | 23.7 µM (active)
CC(Cc1ccccc1)(NC(=O)CN)c1ccccc1 (stereo not given) | -0.384% [at 42.5 µM] | 
CCCN(C1CCN(C(=O)C2CCNCC2)CC1)[C@@H]1CCc2ccc(OC)cc2C1 | 5.13% | 
CCC(=O)O[C@]1(C(=O)COC)[C@@H](C)C[C@H]2[C@@H]3CCC4=CC(=O)C=C[C@]4(C)C3(F)[C@@H](O)C[C@@]21C (stereo not given in full) | 1.6% [at 42.5 µM] | 
COC(=O)Cc1cccc2ccccc12 | 10.1% | 
NC(=O)c1cc[n+](CC2=C(C(=O)[O-])N3C(=O)[C@@H](NC(=O)Cc4cccs4)[C@H]3SC2)cc1 | 4.92% [at 42.5 µM] | 
CC(CC(C#N)(c1ccccc1)C(C)C)N(C)C (stereo not given) | 1.72% [at 42.5 µM] | 
CC(=O)c1cccnc1 | 4.34% | 
N#CCCCC(C#N)CCC#N (stereo not given) | 0.663% | 
O=C(O)c1cc(C(=O)O)c(C(=O)O)cc1C(=O)O | 0.0517% | 
CC(C)(O)C(=O)O | 11% | 
CCCCCCCCCCCCSC#N | -1.67% | 
CCOC(=O)CC(O)(CC(=O)OCC)C(=O)OCC | 4.11% | 
Nc1ccc(F)cc1F | 5.61% | 
O=C(O)c1ccccc1-n1cc(C(=O)O)c(=O)c2cc(Nc3c(F)cc(F)cc3Cl)c(Cl)cc21 | 1.3% | 
COc1ccc(/C(C)=C/C(=O)O)c(OC)c1 | 13.3% [at 42.5 µM] | 
[O-][n+]1ccc(Cl)cc1 | 4.92% | 
CCOc1ccc(NC(C)=O)cc1N | 1.6% | 
CS(C)=O | 6.69% | 
CC1(C)[C@@H]2CC[C@]3(C2)[C@@H]1C(=O)CCC3(C)C | 1.25% | 
CCCCCCCCCCCC(=O)OCC | 8.51% | 
O=C1C=CCCC1 | -0.142% | 

test: Caspase-3/7 induction in CHO-K1 cells by small molecules, qHTS assay (AID 1346980); conditions: CHO-K1 caspase-3/7 induction, Caspase-Glo luminescence, 17 h; series mostly up to 92.4 µM; caspase-3/7 activation: at the top concentration; further: nearly all actives have a fitted effect of over 15% in size
How it was run: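 Wild-type cells were seeded at 1,500 per well and settled 5 hr at 37 C, 5% CO2, then exposed to DMSO-dissolved compounds for 17 hr. Caspase-Glo 3/7 reagent was added, and luminescence was read after 30min at room temperature.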

Structure (SMILES) | caspase-3/7 activation
CCCCCCCCS | 1.09%
CNc1ccccc1 | 0.431%
CCCCOC(=O)CC#N | 1.47%
O=C1c2ccccc2C(=O)c2c1ccc(O)c2O | -3.21% [at 42.5 µM]
CCCN(C1CCN(C(=O)C2CCNCC2)CC1)[C@@H]1CCc2ccc(OC)cc2C1 | 1.91%
CCOC(OCC)OCC | -2.19%
COC(=O)Cc1cccc2ccccc12 | -0.0947%
NC(=O)c1cc[n+](CC2=C(C(=O)[O-])N3C(=O)[C@@H](NC(=O)Cc4cccs4)[C@H]3SC2)cc1 | 0.164% [at 42.5 µM]
CC1(C)C(=O)NC(=O)N1CO | 0.0993%
CC(=O)c1cccnc1 | 0.219%
N#CCCCC(C#N)CCC#N (stereo not given) | -1.79%
O=C(O)c1cc(C(=O)O)c(C(=O)O)cc1C(=O)O | -0.376%
FC1(F)C(F)(F)C(F)(F)C2(F)C(F)(C1(F)F)C(F)(F)C(F)(F)C1(F)C(F)(F)C(F)(F)C(F)(F)C(F)(F)C12F (stereo not given) | 0.385%
CC(C)(O)C(=O)O | 3.94%
CCCCCCCCCCCCSC#N | 1.04%
CCOC(=O)CC(O)(CC(=O)OCC)C(=O)OCC | 0.289%

Structure (SMILES) | caspase-3/7 activation
CC(C)CCCCCCCOC(=O)c1ccc(C(=O)OCCCCCCCC(C)C)c(C(=O)OCCCCCCCC(C)C)c1 | 3.55%
Nc1ccc(F)cc1F | -0.901%
O=C(O)c1ccccc1-n1cc(C(=O)O)c(=O)c2cc(Nc3c(F)cc(F)cc3Cl)c(Cl)cc21 | 1.17%
CCCc1nc(C)c2c(=O)[nH]c(-c3cc(S(=O)(=O)N4CCN(CC)CC4)ccc3OCC)nn12 | 1.15% [at 42.5 µM]
COc1ccc(/C(C)=C/C(=O)O)c(OC)c1 | -1.14% [at 42.5 µM]
[O-][n+]1ccc(Cl)cc1 | 0.955%
Oc1ccc(Oc2ccccc2)cc1 | -0.137%
CS(C)=O | -0.38%
Cc1nc2sccn2c(=O)c1CCN1CCC(=C(c2ccc(F)cc2)c2ccc(F)cc2)CC1 | -0.578% [at 42.5 µM]
CC1(C)[C@@H]2CC[C@]3(C2)[C@@H]1C(=O)CCC3(C)C | 1.2%
Cc1cccc(C)c1NC(=O)CN1CCCC1 | 1.64% [at 42.5 µM]
CC1=CC(=C(c2ccc(N)cc2)c2ccc(N)cc2)C=CC1=N | 1.62% [at 8.39 µM]
CCCCCCCCCCCC(=O)OCC | -0.324%
O=C1C=CCCC1 | -0.57%
CCCCOC(=O)C(C)Oc1ccc(Oc2ccc(C(F)(F)F)cn2)cc1 (stereo not given) | -0.0384%
N#C[C@@H]1CC(F)(F)CN1C(=O)CNC1CC2CCC(C1)N2c1ncccn1 (stereo not given in full) | 0.855%
